The target in this assay is Sphingosine 1-phosphate receptor 1 (Homo sapiens) (UniProt P21453). The assay can be described thus: activation or potentiation of human S1P1 signaling – cell-based, primary and confirmation screens, CRE-bla reporter, primary screen (AID 449).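 Further: forskolin at 4 µM as EC80 and the EC20 agonist is SEW2871; 100% = SEW2871 at its EC100 plus forskolin at EC80.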 As to conditions: S1P1 CRE-bla cells, forskolin, beta-lactamase FRET, potentiator mode, at 9.5 µM, stronger effect = higher value, 100% = saturating reference agonist, 0% = basal, S1P1 agonist co-added at EC20, 2 nM.
Sequence of Sphingosine 1-phosphate receptor 1 (Homo sapiens) (P21453 whole entry, looked up): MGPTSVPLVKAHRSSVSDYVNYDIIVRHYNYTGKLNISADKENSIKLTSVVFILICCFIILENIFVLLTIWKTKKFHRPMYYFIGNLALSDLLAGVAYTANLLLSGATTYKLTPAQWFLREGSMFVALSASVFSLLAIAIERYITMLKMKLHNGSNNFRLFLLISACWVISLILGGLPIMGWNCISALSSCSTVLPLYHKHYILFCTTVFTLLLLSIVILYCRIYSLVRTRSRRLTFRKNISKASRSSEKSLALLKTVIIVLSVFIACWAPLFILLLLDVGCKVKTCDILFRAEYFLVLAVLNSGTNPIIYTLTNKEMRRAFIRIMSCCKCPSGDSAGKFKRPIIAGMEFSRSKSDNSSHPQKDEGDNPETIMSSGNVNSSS

Where [1] appears, read: measured here: confirmation screen, triplicate average.

About 320 (0.57%) of roughly 56,000 compounds were called active.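 How the source made its calls: active means activation above a cutoff set at the mean activation of all tested compounds plus 3 SD (cut at about 54% in these data); inactive means the rest, inconclusive results apart.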 The full list was thinned out, with actives kept by preference.

Take `CCCc1nc(SCC(=O)Nc2ccccc2OC)c2c(=O)n(C)c(=O)n(C)c2n1`: the activation was -6% (inactive).

With `Cn1c(=O)c2c(nc(SCCNS(=O)(=O)c3ccccc3)n2C)n(C)c1=O`, the activation is -18.9% (inactive).

Regarding `CCOC(=O)N1CCN(C(=O)C2CCN(c3ncnc4c3sc3cccc(F)c34)CC2)CC1`, the activation is 96.6% (active). In addition, the activation under setting [1] was determined as 78.6%.

With `Cc1cccc(CC(=O)Nc2c3c(nn2-c2cccc(Cl)c2)CS(=O)C3)c1` (stereo not drawn), the activation was 26.1% (inactive).

With `O=c1c2ccccc2oc2nc3n(c(=O)c12)CCCS3`, the activation is -24.6% (inactive).

Take `CC(=O)Nc1ccc(S(=O)(=O)N2CCN(C3CCCCCCC3)CC2)cc1`: the activation is -11.9% (inactive).

With `Cn1c2c(c(=O)n(C)c1=O)CN(Cc1ccco1)CN2`, the activation is -5.4% (inactive).

For `CC12CCC(C(=O)N(CCC#N)CCC#N)(CC1=O)C2(C)C` (stereo not drawn), the activation was -0.9% (inactive).

`Cc1c2cn[nH]c(=O)c2c(C)n1Cc1ccc(F)cc1`: the activation is -6.4% (inactive).

For the molecule `CN(C)c1ccnc2sc3c(=O)n(Cc4ccccc4)cnc3c12`, the activation is 75.3% (active). The activation under setting [1] worked out at 84.4%.

For `CCN(CC)S(=O)(=O)c1ccc2nc(CSc3nnnn3-c3ccc(O)cc3)[nH]c2c1`, the activation is -21.4% (inactive).

With `CCc1ccccc1N(CC(=O)NCCSCc1ccco1)S(C)(=O)=O`, the activation was -204% (inactive).

For the molecule `COc1ccc(OC)c2[nH]c(=O)c(CCNC(=O)C(C)(C)C)cc12`, the activation is -8.4% (inactive).

For the molecule `Fc1ccc2[nH]c3c(N4CCSCC4)ncnc3c2c1`, the activation was 73% (active). For the same molecule, the activation under setting [1] was determined as 103%.

`CCOC(=O)C1C(=O)NC(N2CCN(c3ccccc3)CC2)=NC1c1ccco1` (stereo not drawn): the activation is -4.8% (inactive).

In the case of `O=C(OCCO)c1cc(Cl)c(C(=O)OCCO)cc1Cl`, the activation was -15.8% (inactive).

For the molecule `CC(=O)N1CCN(C(=O)c2cccc(S(=O)(=O)Nc3ccc(C)cc3)c2)CC1`, the activation is -12.2% (inactive).

As to `Cc1cc(Cl)ccc1N1C(=O)CC(SCCC(=O)O)C1=O` (stereo not drawn), the activation was 15% (inactive).

With `CCN(CC)P(=O)(C(NC(=O)OC)C(F)(F)C(F)(F)C(F)(F)C(F)F)N(CC)CC` (stereo not drawn), the activation was 2.6% (inactive).

As for `CCOC(=O)CSC1=C(C#N)C(c2ccco2)C(C(=O)OCc2ccccc2)=C(C)N1` (stereo not drawn), the activation is 11.9% (inactive).

Consider `O=S(N1CCCCCC1)C12CC3CC(CC(C3)C1)C2` (stereo not drawn), for which the activation was -13.3% (inactive).

Turning to `Cc1ccccc1Cn1c(=O)[nH]c2ccccc21`, the activation is 1% (inactive).

With `CCOC(=O)c1sc(/N=C/Nc2nc(C)c(C(=O)OCC)s2)nc1C`, the activation was 11.8% (inactive).

Regarding `O=C(O)c1cccc2c1C(=O)N(C1CCCCC1)C2`, the activation was -25.1% (inactive).

`CNC(=O)c1c(NC(=O)c2ccc(S(=O)(=O)N3CCOCC3)cc2)sc2c1CCC2`: the activation was -19.6% (inactive).

For the molecule `Cc1ccc(-c2nc(COC(=O)c3c(C)noc3C)cs2)cc1`, the activation is 85.3% (active). Also, the activation under setting [1] came to 98.2%.

In the case of `COc1ccc(-n2c(C)cc(C(=O)CSc3nnc(-c4cccs4)o3)c2C)cc1`, the activation is 114% (active). For the same molecule, the activation under setting [1] is 111%.

Consider `Cc1cc(N2CCN(Cc3ccc4c(c3)OCO4)CC2)n2ncnc2n1`, for which the activation is 3.4% (inactive).

As to `COc1cccc(N(CC(=O)Nc2cccc(F)c2)S(C)(=O)=O)c1`, the activation was 13.1% (inactive).

Regarding `Cc1cc(NC(=O)CN2CCCCC2C)nc2c1c(=O)oc1ccccc12` (stereo not drawn), the activation is -16.9% (inactive).

Regarding `CN(C)/C=C1/C(=O)Nc2ccccc21`, the activation was -14.3% (inactive).

`COC(=O)c1c(NC(=O)CCN2CCOCC2)sc2c1CCCC2`: the activation is -4.7% (inactive).

Consider `Nc1nnc(C2CCCC2)s1`, for which the activation is -4.9% (inactive).

For `c1ccc(-n2ncc3c2ncn2c(CSc4nc5ccccc5s4)nnc32)cc1`, the activation was -7.8% (inactive).

`Cn1c(SCC(=O)N2CCOCC2)nnc1-c1ccc(NC(=O)c2ccccc2F)cc1`: the activation is 2.6% (inactive).

Regarding `Cc1ccccc1OCC(=O)Nc1ccc(N2CCN(C(=O)C(C)C)CC2)c(Cl)c1`, the activation was 92.5% (active). Under setting [1], the activation worked out at 68.2%.

With `O=C(Cc1cccs1)N1CCCC(c2nc(-c3ccc(S(=O)(=O)N4CCCC4)cc3)no2)C1` (stereo not drawn), the activation is 18.8% (inactive).

As to `O=P(O)(CN1CCCCC1)CN1CCCCC1`, the activation is -3% (inactive).

Regarding `CC1CSc2nnc(CCc3ccccc3)n21` (stereo not drawn), the activation is -14.3% (inactive).

Take `Fc1ccc2[nH]c3c(N4CCN(Cc5ccc6c(c5)OCO6)CC4)ncnc3c2c1`: the activation was 106% (active). The activation under setting [1] came out at 116%.

As to `CC(C)(C)NC(=O)C(c1ccco1)N(Cc1ccc2c(c1)OCO2)C(=O)Cn1nnc2ccccc21` (stereo not drawn), the activation was 11.2% (inactive).

In the case of `Fc1ccc2nc(N3CCCCC3)sc2c1`, the activation is -23.5% (inactive).

Take `CCCOC(=O)CC1C(=O)NCCN1Cc1ccc(F)cc1` (stereo not drawn): the activation was -20.1% (inactive).

In the case of `CCc1ccccc1NC(=O)c1cccs1`, the activation was -18.1% (inactive).

Regarding `COc1ccc(OC)c2sc(NC(=O)C3COc4ccccc4O3)nc12` (stereo not drawn), the activation was -1.3% (inactive).

Turning to `COc1ccc(OC)c(CNC(=O)CCc2nc(-c3cccs3)no2)c1`, the activation was 9.5% (inactive).

As to `c1csc(-c2cn3c(n2)SCC3)c1`, the activation was -25.6% (inactive).

Consider `COc1cc(-c2nc(-c3ccncc3)no2)cc(OC)c1OC`, for which the activation is -7% (inactive).

As for `NC(=O)c1ccsc1NC(=O)c1ccco1`, the activation is 1% (inactive).

As for `CCCCn1c(CCCNC(=O)CC)nc2ccccc21`, the activation is -7% (inactive).

Regarding `O=C1CCCN1CCCNc1ncnc2c1[nH]c1ccccc12`, the activation is 6.8% (inactive).

As to `Cc1nc(C)c(C(=O)Nc2cccc(C)c2C)o1`, the activation is -15.9% (inactive).

Take `O=S(=O)(NCc1ccccn1)c1ccc(F)cc1`: the activation is -21.3% (inactive).

For `Cc1cc(/C=N/n2cnnc2)c(C)n1-c1cccc(C(=O)O)c1`, the activation is -16.1% (inactive).

Consider `COc1ccc(OCC(=O)OCC(=O)Nc2ccc(S(=O)(=O)N3CCCCC3)cc2)cc1`, for which the activation is -8.9% (inactive).

`CCOC(=O)C1C(=O)C=C(c2ccc(OC)cc2)CC1c1ccco1` (stereo not drawn): the activation was 91.1% (active). Under setting [1], the activation was determined as 86.3%.

Consider `COc1ccc(CCNC(=O)c2ccco2)cc1`, for which the activation was -9.8% (inactive).

Regarding `Fc1ccc(Br)cc1/C=N/n1cnnc1`, the activation was -20% (inactive).

Consider `Cc1cccc(-c2noc(-c3ccc(F)cc3)n2)c1`, for which the activation was 1% (inactive).

With `CCCC(=O)N1c2ccccc2NC2=C(C(=O)CCC2)C1c1ccc(F)cc1` (stereo not drawn), the activation is -9.6% (inactive).

The values above are taken from PubChem BioAssay AID449 (The Scripps Research Institute Molecular Screening Center, 2006).
